# High-throughput results deposited in PubChem BioAssay by National Center for Advancing Translational Sciences (NCATS).
# Rows were chosen to be rich in hits. Some 12% of all compounds tested hit in one or more screens of this group.
# BAZ2B block = blocks human BAZ2B. Q9UIF8. AlphaScreen BAZ2B-H3K14Ac peptide displacement. Potency, µM (highest dose often 114 µM), without a hit: at the top dose activity change, negative = inhibition, most hits filed as inhibitors. actives 4.4% (n = 360,000); also: potency is read from the fitted curve at half-maximal effect; % is scaled to controls: 0 for no effect and ±100 for the full control effect; nearly all actives have a fitted effect of over 60% in size
#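 AlphaScreen luminescence quantifies BAZ2B engagement of H3K14Ac peptide; the protein and biotinylated peptide are both at 50 nM final, buffer PBS pH 7.4 with 0.01% Tween-20, all steps at room temperature.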
# HP1b chromo inh = HP1-beta chromodomain-methylated histone interaction inhibition. AID 540317. AlphaScreen HP1-beta / biotin-H3K9me3 peptide binding. P83916. actives 0.56% (n = 390,000). Potency, µM (top dose mostly 114 µM), for the others: at the highest dose activity change, negative = inhibition, actives largely listed as inhibitors; also: potency is read from the fitted curve at half-maximal effect; nearly all actives have a fitted effect of over 70% in size
#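 AlphaScreen: HP1-beta (50 nM) preformed 30 min with biotin-H3(1-18)K9me3 peptide (50 nM) in PBS pH 7.4, 0.01% Tween-20. Compound added for 30 min at RT, then streptavidin donor/nickel chelate acceptor beads (10 ug/mL) for 30 min.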
# L3MBTL1 inh = blocks human L3MBTL1. Q9Y468. AID 485360. Potency, µM (doses to about 57.1 µM), without a hit: at the top dose activity, negative = inhibition, most hits filed as inhibitors. actives 0.66% (n = 230,000). AlphaScreen L3MBTL1–H3K9me1 peptide binding; also: potency is read from the fitted curve at half-maximal effect; % is scaled to controls: 0 for no effect and ±100 for the full control effect; nearly all actives have a fitted effect of over 60% in size
#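 L3MBTL1 50 nM + b-AHA-H3(1-15)K9me1 75 nM, 30 min RT; compound added, 30 min RT; streptavidin donor/Ni-chelate acceptor beads 10 ug/mL each final, 30 min RT dark; AlphaScreen read.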
# JMJD2A Tudor = inhibitors of human JMJD2A Tudor domain; O75164; AlphaScreen JMJD2A-Tudor / H3K4me3 peptide binding; Potency, µM (top dose mostly 114 µM), inactives show at the top dose activity change, negative = inhibition, most hits filed as inhibitors; actives 4.4% (n = 390,000); AID 504339; also: potency is read from the fitted curve at half-maximal effect; % is scaled to controls: 0 for no effect and ±100 for the full control effect; nearly all actives have a fitted effect of over 50% in size
# G9a inh-1 = blocks human histone lysine methyltransferase G9a; AID 504332; Q96KQ7; G9a H3K9 monomethylation, AlphaScreen, 2 h; Potency, µM (doses to about 102 µM), for the others: top-dose activity, negative = inhibition, hits mostly inhibitors; actives 8.8% (n = 350,000); also: potency is read from the fitted curve at half-maximal effect; % is scaled to controls: 0 for no effect and ±100 for the full control effect; nearly all actives have a fitted effect of over 75% in size
#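 Using a bead-based AlphaScreen, monomethylated H3K9 product from 2 h room-temperature reactions (G9a 20 nM, peptide 500 nM, SAM 20 uM) was detected with 0.5 ug/mL rabbit anti-H3K9me1 antibody.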
# Sfp PPTase inh = Sfp phosphopantetheinyl transferase inhibition; actives 3.5% (n = 310,000); AID 1490; Potency, µM, for inactives: largest response in the series, negative = inhibition, actives largely listed as inhibitors; Biochemical Sfp PPTase activity, qHTS;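 also: the enzyme is Sfp with the accession as filed and its product quenches rhodamine fluorescence; potency is read from the fitted curve at half-maximal effect; 0% = enzyme reaction without inhibitor and -100% = no enzyme wells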
#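 Reaction rates are the 30-min fluorescence difference (ex 525, em 598 nm) in wells containing 15 nM Sfp, 5 uM rhodamine-CoA and 12.5 uM BHQ-2-YbbR at pH 7.6 with 10 mM MgCl2.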
# G9a inh-2 = confirmation of human histone methyltransferase G9a inhibitors. shares compounds with JMJD2A Tudor. G9a H3K9 monomethylation, AlphaScreen, 2 h. Potency, µM, usual class: inhibitors. actives 89% (n = 370). AID 588344; also: potency is read from the fitted curve at half-maximal effect; nearly all actives have a fitted effect of over 65% in size
# RGS4 confirm = inhibits human RGS4, hit validation; actives 80% (n = 25); RGS4 GAP activity, Transcreener GDP fluorescence polarization; shares compounds with JMJD2A Tudor; Potency, µM, actives largely listed as inhibitors; AID 602388
# * hit, by the source's call; ? = inconclusive; / = no result shown; [ ] = remark or other dose. Calls follow the shape of the dose curve; as a rule, active = well fitted curve in the direction sought with a large enough effect; inconclusive = small, poorly fitted or top-dose-only effect, or another doubt; inactive = no such curve, though single readings can be large; an effect the other way counts as inactive or inconclusive.
SMILES,BAZ2B block,HP1b chromo inh,L3MBTL1 inh,JMJD2A Tudor,G9a inh-1,Sfp PPTase inh,G9a inh-2,others
CCOC(=O)C1CCN(C(=O)Cc2cccc3ccccc23)CC1,12%,24%,-3%,2%,?,3%,18*,
CCc1nn(CC(=O)N2CCN(c3cccc(C)c3)C(C)C2)c(=O)c2cc3sccc3n12 (stereo not given),22%,39%,/,-24%,?,/,/,
CCN(CC)c1ccc(NC(=O)COC(=O)CCC(=O)c2ccc(F)cc2)cc1,?,-21%,/,-35%,1.6µM*,-4%,1.6*,
COc1cccc(CN2CC(C(=O)N(C)Cc3nc4ccc(F)cc4[nH]3)CCC2=O)c1 (stereo not given),-3%,35%,/,9%,/,21%,/,
C[C@@]12CC(=O)C3=C(CCCC3=O)N1CCc1ccccc12,/,/,/,/,/,13%,/,
Cc1csc(NC(=O)CSc2nc3sc(C)c(C)c3c(=O)[nH]2)n1,?,?,/,0%[57.1 µM],?,20µM*,0.89*,
Cc1cccc(OCc2nnc(SCC(=O)Nc3cccc(C(=O)N4CCOCC4)c3)o2)c1C,-21%,12%,4%,-9%,2µM*,-6%,5*,
Cc1c(N=c2scc(-c3ccccc3)n2CCO)c(=O)n(-c2ccccc2)n1C,-12%,27%,-5%,-22%,?,12%,/,
CCN(CC)c1ccc(NC(=O)Cn2nnc(-c3cccc(OC)c3OC)n2)c(C)c1,-1%,35%,/,-2%,0.71µM*,13%,7.1*,
COc1ccccc1CNC(=O)c1cnc(N2CCCC2)nc1C,-5%,30%,/,-8%,11%[59 µM],/,/,
CCOC(=O)c1nn(-c2ccc(OC)cc2)c(=O)c2c(N)scc12,50µM*,-15%,-6%,?,1.1µM*,10µM*,4*,
O=C(Nc1ccc(N2CCN(c3ccc(O)cc3)CC2)cc1)Oc1ccccc1,-30%,-4%,/,-27%,0.89µM*,-19%,0.2*,
O=C(Sc1nnnn1C1CCCCC1)c1cccs1,?,/,-2%[11.4 µM],/,?,35µM*,0.71*,
CCN(CC)S(=O)(=O)c1nnc(NC(=O)c2ccc(C)cc2)s1,?,-22%,/,?,?,/,/,
CC(=O)OC1CC2C(C)(C)C(=O)C3OC3[C@]2(C)C2CC[C@@]3(C)C(c4ccoc4)OC(=O)C4OC43[C@]12C (stereo not given in full),/,/,/,/,-18%[2.33 µM],14%,/,
CCOc1ccc(CNc2ccc(N3CCCC3)cc2)cc1,18µM*,-30%,?,63µM*,?,?,0.89*,
Cc1cccc(OCCCC(=O)Nc2ccc(N(C)C)cc2)c1,?,-15%,-27%,?,1.8µM*,0%,0.89*,
Cn1nnnc1SCC(=O)Nc1ccc(Br)cc1Cl,-24%,43%,8%,9%,2µM*,4%,?,
CCN(CC)c1ccc(NC(=O)CN2CCN(CC(=O)Nc3ccc(F)cc3)CC2)cc1,?,?,/,?,2.2µM*,-12%,2.8*,
S=C(Nc1ccccn1)NC1CCCC1,-23%,26%,-30%,-18%,0.35µM*,45µM*,3.2*,
C=CCOc1ccc2c(=O)n(C)c3ccccc3c2c1,/,45%,/,1%,/,-2%,/,
Cc1ccc(/C=N/NC(=O)c2cc3c(ccc4ccccc43)o2)o1,-16%,40%,/,-11%,-6%,12%,/,
CCN(Cc1ccncc1)Cc1c(O)ccc2cc(Br)ccc12,/,?,-17%,45µM*,2µM*,45µM*,2.8*,RGS4 confirm=17*
CN(C)c1ncc2nc(CCc3ccccc3)c(=O)n(-c3ccccc3)c2n1,/,/,/,/,-2%[12.7 µM],?,/,
N#CN1CCC(NS(=O)(=O)c2ccc(F)cc2)CC1,/,/,/,-9%,/,/,/,
SMILES,BAZ2B block,HP1b chromo inh,L3MBTL1 inh,JMJD2A Tudor,G9a inh-1,Sfp PPTase inh,G9a inh-2,others
CC1(OC(=O)C2CCCC2)C(=O)C=C2C=C(c3ccsc3)N(c3cccc(C#N)c3)C=C2C1=O (stereo not given),/,/,/,/,/,-18%,/,
CC(=O)c1ccc(S(=O)(=O)N2CCCC(N(C)CCc3ccccn3)C2)cc1 (stereo not given),-20%,29%,/,12%,?,6%,?,
CCCCNCc1cc(Br)c(OCC(=O)NCc2ccccc2)c(OC)c1,-18%,29%,-6%,1%,-47%,7%,/,
CCS(=O)(=O)NCc1ccc2c(c1)cc(C)n2C,-35%,8%,-5%,-35%,-16%[59 µM],-4%,/,
COc1ccc(Br)cc1CN1CCCCCCC1,50µM*,?,-2%,4µM*,2.8µM*,?,13*,
COc1ccc(N2CCN(c3nc4ccccc4nc3NS(=O)(=O)c3ccccc3)CC2)cc1,50µM*,?,/,50µM*,?,11%,7.9*,
COc1ccc(/C=N/Nc2ccc([N+](=O)[O-])cc2)cc1Cn1cc([N+](=O)[O-])cn1,-31%,42%,/,-21%[11.4 µM],?,-22%,/,
Cc1nc2ccc(CCO)cc2s1,1%,40%,14%,-6%,1.1µM*,13%,?,
COC(=O)C1(CC(C)C)C=C2C(=C(c3ccccc3)C(=O)C2C)CN1 (stereo not given),/,/,/,/,/,-5%,/,
O=[N+]([O-])c1ccc(CSc2ccc(S(=O)(=O)N3CCCC3)cn2)cc1,-6%,19%,-8%,-19%,3%[2.33 µM],/,/,
Fc1ccc(-c2cn3cc(Cc4ccccc4)sc3n2)cc1,0%,52%,/,6%,-2%[59 µM],/,/,
CN(C)c1ccc(NC(=O)Nc2cccc3ccccc23)cc1,?,-14%,-25%,-15%[11.4 µM],2.8µM*,-7%,1.1*,
COc1ccc(O)c(CNc2ccccc2F)c1,/,3%,/,-29%,?,6%,28*,
COc1cc(-c2nc(C)c(C(C)=O)n2O)ccc1OCC(=O)Nc1ccc(F)cc1,?,9%,/,-22%,-11%[59 µM],6%,/,
COc1ccc(C2CC(=O)N(CC(=O)Nc3ccc(C)c(Cl)c3)c3ccccc3S2)cc1OC (stereo not given),-13%,-1%,/,-27%,?,/,/,
COc1cccc(CNc2ccc(N3CCCCC3)cc2)c1OC,14µM*,40µM*,20µM*,35µM*,?,2.8µM*,0.89*,
CC(C)c1ccc(CNc2ccc(N3CCOCC3)cc2)cc1,13µM*,11µM*,?,40µM*,?,45µM*,10*,
Cc1ccc(/C(O)=C2/C(=O)C(=O)N(CCCn3ccnc3)C2c2cccnc2)cc1 (stereo not given),/,22%,/,-2%,/,/,/,
